Data as given in PubChem BioAssay AID504389 (National Center for Advancing Translational Sciences (NCATS), 2011).
Results filed as inconclusive are left out. Values without a mark were called inactive. Activity calls are given as the source filed them. The call rests on the fitted dose curve; in most records, active means well fitted curve in the direction sought with a large enough effect; inconclusive means small, poorly fitted or top-dose-only effect, or effect the other way, or another doubt; inactive means no such curve, though single readings can be large or run the other way.

molecular target: Thyrotropin receptor (Homo sapiens) (UniProt P16473); assay: qHTS Assay for Antagonists of the Thyroid Stimulating Hormone Receptor: SAR for Probe; conditions: HEK293-TSHR, TSH-stimulated cAMP HTRF, 2 h; series mostly up to 57.5 µM; activity change, negative = inhibition: at the top concentration
Excerpt: TSH is an alpha/beta heterodimeric glycoprotein hormone secreted from the anterior pituitary gland which belongs to the glycoprotein hormone family. The actions of TSH are mediated by a seven-transmembrane receptor, which upon TSH binding couples preferentially to the G-alpha (s) protein (Gs), resulting in activation of adenylate cyclase and increase in cyclic adenosine 3', 5' monophosphate (cAMP). The TSH receptor (THSR) is mainly expressed in thyroid follicular cells and regulates their growth and function. This cell based assay was conducted on a TSHR transfected HEK 293 cell line, measuring cAMP stimulation using antibody-based Homogeneous Time Resolved Fluorescence (HTRF). Our goal is to identify small molecules that will inhibit (antagonize) the thyroid-stimulating hormone receptor (TSHR), a member of the 7 transmembrane-spanning receptor (7TMR) family of cell surface receptors. TSHR-mediated hyperthyroidism is important in thyroid pathology. The development of small molecule antagonists of TSHR may lead to therapeutic approaches for TSHR-mediated hyperthyroidism caused by constitutively activating mutations or stimulating auto-antibodies associated with Graves' disease. Graves' disease is the leading cause of hyperthyroidism and is caused by autoantibodies that stimulate TSHR (TsAbs) causing thyroid growth and unregulated overproduction of thyroid hormones and existing treatments have liabilities (agranulocytosis). In addition, TSHRs are known to be expressed in multiple extrathyroidal tissues including bone, brain, kidney, testis, fat and cells of the immune system but the role of the TSHR in these tissues is not clear. Therefore, TSHR antagonists/inverse agonists could be used as probes of extrathyroidal TSHR function. Finally, TSHR inverse agonists, which are a subclass of antagonists that inhibit agonist-independent (or basal or constitutive) TSHR signaling, could be used to inhibit TSH-independent signaling in patients with recurrent or metastatic thyroid cancer who are receiving thyroid hormone to suppress TSH. The present assay presents confirmation data for analogues of series of interest in the primary screening assay.
An anti cAMP antibody contains a fluorescent cryptate tag (excitation 337 nm; emission 620 nm) and the acceptor is cAMP-d2 (excitation 620 nm; emission 665 nm). When antibody and cAMP-d2 interact and are excited by a 337 nm light, a FRET occurs resulting in emission at 665 nm. The assay is competition between cAMP-d2 and cAMP (from the cell lysate). The homogeneous protocol allows for one step dispense after stimulation that is automation friendly. Step, Parameter, Value, Description 1, Cells, 3 uL, 2000 TSHR freshly harvested cells/well 1536 TC treated White solid bottom plate (Cells resuspended in 10 mM HEPES buffered HBSS and 70 uM RO 20-1724) 2, Compound, 23 nL, Libraries and controls 3, Compound, 1 uL, EC80 TSH (4 nM final) 4, Time, 2 hours, 37C 5, Reagent, 2 uL, cAMP antibody diluted 1:20 in lysis buffer 6, Time, 30 minutes, Room temperature 7, Detector, HTRF settings, Viewlux

Sequence of Thyrotropin receptor (Homo sapiens) (P16473 whole entry, looked up): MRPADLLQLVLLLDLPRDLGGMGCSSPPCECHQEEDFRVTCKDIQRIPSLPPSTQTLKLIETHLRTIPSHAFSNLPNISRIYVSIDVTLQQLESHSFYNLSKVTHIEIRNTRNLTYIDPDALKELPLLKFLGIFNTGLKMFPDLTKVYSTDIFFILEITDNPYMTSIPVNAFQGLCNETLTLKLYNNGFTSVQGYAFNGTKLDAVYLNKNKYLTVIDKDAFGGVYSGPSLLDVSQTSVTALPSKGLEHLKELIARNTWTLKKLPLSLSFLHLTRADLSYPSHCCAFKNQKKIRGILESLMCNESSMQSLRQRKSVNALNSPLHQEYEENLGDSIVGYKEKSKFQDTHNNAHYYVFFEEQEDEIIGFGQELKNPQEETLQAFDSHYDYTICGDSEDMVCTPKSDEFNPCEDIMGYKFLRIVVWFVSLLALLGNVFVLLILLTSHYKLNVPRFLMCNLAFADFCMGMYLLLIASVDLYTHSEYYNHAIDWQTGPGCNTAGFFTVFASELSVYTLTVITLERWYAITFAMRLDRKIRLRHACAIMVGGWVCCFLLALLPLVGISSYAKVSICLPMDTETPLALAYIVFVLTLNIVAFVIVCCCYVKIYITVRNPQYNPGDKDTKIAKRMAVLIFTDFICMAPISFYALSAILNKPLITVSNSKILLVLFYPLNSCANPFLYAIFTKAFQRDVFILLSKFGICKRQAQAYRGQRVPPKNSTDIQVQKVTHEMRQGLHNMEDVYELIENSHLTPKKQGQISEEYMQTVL

| Compound | Potency | activity change, negative = inhibition [%] |
| --- | --- | --- |
| COc1ccc(C2Nc3ccccc3C(=O)N2Cc2ccco2)cc1COc1c(C)cc(NC(C)=O)cc1C (stereo not given) | 36.6 µM (active) | – |
| COc1ccc(C2Nc3ccccc3C(=O)N2Cc2ccccn2)cc1COc1c(C)cccc1C (stereo not given) | – | -8.52 |
| COc1ccc(C2Nc3ccccc3C(=O)N2Cc2ccccc2)cc1COc1ccccc1OC (stereo not given) | – | -0.288 |
| COc1cccc(CCN2C(=O)c3ccccc3NC2c2ccc(OC)c(COc3c(C)cc(NC(C)=O)cc3C)c2)c1 (stereo not given) | – | -3.34 |
| COc1ccc(C2Nc3ccccc3C(=O)N2CCCN(C)C)cc1COc1c(C)cc(NC(C)=O)cc1C (stereo not given) | – | -1.88 |
| COc1ccc(O)c(-c2nc3ccccc3c(=O)n2Cc2ccccc2)c1 | – | 2.81 |
| COc1ccc(C2Nc3cccc(O)c3C(=O)N2Cc2ccco2)cc1COc1c(C)cc(NC(C)=O)cc1C (stereo not given) | – | -5.28 |
| COc1ccc(CN2C(=O)c3ccccc3NC2c2ccc(OC)c(COc3c(C)cc(NC(C)=O)cc3C)c2)cc1 (stereo not given) | – | -1.26 |
| O=C1c2ccccc2NC(c2ccccc2O)N1Cc1ccccc1 (stereo not given) | – | 2.98 |
| COc1ccc(CN2C(=O)N(c3ccccc3)C(=O)C2c2ccccc2)cc1COc1ccc(NC(C)=O)cc1 (stereo not given) | – | 0.387 |
| COCCN1C(=O)c2ccccc2NC1c1ccc(OC)c(COc2c(C)cc(NC(C)=O)cc2C)c1 (stereo not given) | 46.1 µM (active) | – |
| COc1ccc(C2Nc3ccccc3C(=O)N2Cc2cccnc2)cc1COc1c(C)cccc1C (stereo not given) | 36.6 µM (active) | – |
| COc1ccc(C2Nc3ccccc3C(=O)N2Cc2ccncc2)cc1COc1c(C)cc(NC(C)=O)cc1C (stereo not given) | – | -2.14 |
| COc1ccc(C2Nc3ccccc3C(=O)N2CCCN(C)C)cc1COc1ccc(NC(C)=O)cc1 (stereo not given) | – | 1.85 |
| COc1cccc(CN2C(=O)c3ccccc3NC2c2ccc(OC)c(COc3c(C)cc(NC(C)=O)cc3C)c2)c1 (stereo not given) | – | -4.12 |
| COc1ccc(C2Nc3ccccc3C(=O)N2Cc2ccccc2)cc1COc1c(C)cc(NC(C)=O)cc1C (stereo not given) | – | -2.91 |
| COc1ccc(C2Nc3ccccc3C(=O)N2Cc2cccc(OC)c2OC)cc1COc1c(C)cc(NC(C)=O)cc1C (stereo not given) | – | -4.15 |
| COc1ccc(C2Nc3ccccc3C(=O)N2Cc2ccccc2)cc1COc1ccc(Cl)cc1 (stereo not given) | – | 0.804 |
| COc1ccc(C2Nc3ccccc3C(=O)N2CCO)cc1COc1ccc(NC(C)=O)cc1 (stereo not given) | – | 6.37 |
| COc1ccc(C2Nc3ccccc3C(=O)N2Cc2cccs2)cc1COc1c(C)cc(NC(C)=O)cc1C (stereo not given) | – | -13.2 |

| Compound | Potency | activity change, negative = inhibition [%] |
| --- | --- | --- |
| COc1ccc(C2Nc3ccccc3C(=O)N2Cc2ccco2)cc1COc1ccccc1 (stereo not given) | – | -5.86 |
| COc1ccc(C2Nc3ccccc3C(=O)N2Cc2ccc(C(F)(F)F)o2)cc1COc1c(C)cccc1C (stereo not given) | – | -13 |
| COc1ccc(OCc2cc(C3Nc4ccccc4C(=O)N3Cc3ccccc3)ccc2OC)cc1 (stereo not given) | – | 0.228 |
| COc1ccc(C(=O)O)cc1COc1ccc(NC(C)=O)cc1 | – | 1.98 |
| COc1ccc(C=O)cc1COc1ccc(NC(C)=O)cc1 | – | -1.52 |
| COc1ccc(CN(Cc2ccccc2)S(=O)(=O)c2ccccc2)cc1COc1ccc(NC(C)=O)cc1 | – | 1.9 |
| COc1ccc(C2Nc3ccccc3C(=O)N2Cc2ccco2)cc1COc1ccccc1C (stereo not given) | – | -6.42 |
| COc1ccc(C2Nc3ccccc3C(=O)N2CCO)cc1COc1c(C)cc(NC(C)=O)cc1C (stereo not given) | – | -4.88 |
| COc1ccc(C2Nc3ccccc3C(=O)N2Cc2ccco2)cc1COc1c(C(C)C)cccc1C(C)C (stereo not given) | – | -9.22 |
| COc1ccc(CN(Cc2ccccc2)C(=O)CN2CCN(C)CC2)cc1COc1ccc(NC(C)=O)cc1 | – | 2.86 |
| COc1ccc(O)c(C2Nc3ccccc3C(=O)N2Cc2ccccc2)c1 (stereo not given) | – | 2.33 |
| COc1ccc(C2Nc3cccc(OC)c3C(=O)N2Cc2ccco2)cc1COc1c(C)cc(NC(C)=O)cc1C (stereo not given) | – | -4.71 |
| COc1ccc(CN(Cc2ccccc2)C(=O)c2ccc(NC(C)=O)cc2)cc1COc1ccc(NC(C)=O)cc1 | – | 6.21 |
| COc1ccc(C2Nc3ccccc3C(=O)N2Cc2ccco2)cc1COc1ccc([N+](=O)[O-])cc1 (stereo not given) | – | 1.43 |
| Nc1ccccc1C(=O)NCc1ccco1 | – | 1.62 |
| COc1ccc(C2Nc3ccccc3C(=O)N2Cc2ccccc2OC)cc1COc1c(C)cc(NC(C)=O)cc1C (stereo not given) | – | -7.63 |
| COc1cc(C2Nc3ccccc3C(=O)N2Cc2ccccc2)ccc1OCc1ccc(NC(C)=O)cc1 (stereo not given) | – | 0.705 |
| COc1ccc(C2NC(=O)c3ccccc3N2)cc1COc1c(C)cc(NC(C)=O)cc1C (stereo not given) | – | -2.55 |
| COc1ccc(C2Nc3ccccc3C(=O)N2Cc2cccs2)cc1COc1c(C)cccc1C (stereo not given) | – | -18.8 |
| COc1ccc(C2Nc3ccccc3C(=O)N2Cc2ccccc2)cc1COc1cccc(C)c1 (stereo not given) | – | 0.0298 |
